These results are taken from PubChem BioAssay (EPA / NIEHS).

The source made the active and inactive calls. Rule for the calls: active = hit-call score of the fitted dose curve at least 0.9, where 1 is the maximum; inactive = score below 0.9.

What is called AC50 is the midpoint of the concentration-response curve, whichever way the signal moves.

Read-out in the experiment: serum amyloid A (SAA), SAA1 (gene 6288)
The experiment can be described thus: BSK_CASM3C_SAA: BioMAP Diversity Plus: CASM3C Assay for serum amyloid A (SAA) Biomarker Activity (AID 2283049).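 Note: SAA protein level quantified by ELISA.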 The note with it: primary human coronary artery smooth muscle cells; actives raise or lower the signal.
Take `CC(C)CC(C)O` (centres undefined): the outcome was inactive.

In the case of `CCN(CC)C(=S)SSC(=S)N(CC)CC`, the AC50 was 28.8 µM (active).

As to `FC(F)C(F)(F)COCC1CO1` (centres undefined), the outcome was inactive.

For `OCCC(F)(F)C(F)(F)C(F)(F)C(F)(F)F`, the outcome was inactive.

In the case of `CCCCN1C(=O)[C@@H]([C@H](O)C2CCCCC2)NC(=O)C12CCN(Cc1ccc(Oc3ccc(C(=O)O)cc3)cc1)CC2`, the outcome was inactive.

For the compound `NC(=O)N1c2ccccc2C=Cc2ccccc21`, the outcome was inactive.

`CC(C)c1nnc2ccc(-c3ocnc3-c3cc(F)ccc3F)cn12`: the result was inactive.

With `O=S(=O)(O)CCC(F)(F)C(F)(F)C(F)(F)C(F)(F)C(F)(F)C(F)(F)F`, the result was inactive.

As for `FC(F)=C(F)C(F)(F)C(F)(F)C(F)(F)C(F)(F)C(F)(F)C(F)(F)F`, the result was inactive.

As for `Cc1ccc(S(=O)(=O)NC(=O)NN2CCCCCC2)cc1`, the result was inactive.

For `NC(N)=O`, the result was inactive.

For the compound `CC[C@H](C)C(=O)O[C@H]1C[C@H](O)C=C2C=C[C@H](C)[C@H](CC[C@@H](O)C[C@@H](O)CC(=O)O)[C@H]21`, the outcome was inactive.

For the compound `CCCCCCCCN(C)C`, the outcome was inactive.

With `FC(F)(F)C(F)(F)C(F)(F)C(F)(F)C(F)(F)C(F)(F)I`, the result was inactive.

For `O=S(=O)(O)c1ccc(N=Nc2c(O)ccc3cc(S(=O)(=O)O)ccc23)cc1`, the result was inactive.

Take `CCCCCCOC(=O)CC(CC(=O)OCCCCCC)(OC(=O)CCC)C(=O)OCCCCCC`: the outcome was inactive.

As to `c1ccc2ncccc2c1`, the outcome was inactive.

As for `OC[C@H]1O[C@@](CO)(O[C@H]2O[C@H](CO)[C@@H](O)[C@H](O)[C@H]2O)[C@@H](O)[C@@H]1O`, the outcome was inactive.

For the compound `C[C@@H](Oc1ccc(CNC(=O)c2cccnc2Oc2ccc3c(c2)OCO3)c(F)c1)C(=O)O`, the outcome was inactive.
